Source: ChEMBL document CHEMBL3988442, “University of Dundee, Small-Polar-MMV Screening Library” (2021)
The whole screen tested about 48,000 compounds, of which about 13,000 (27%) showed an effect of 50% or more. Some of the results follow.

Each compound was assayed on Wolbachia pipientis (assay: Anti-Wolbachia Cell-Based Screen). Details: 5 µM.
Assay type: functional
Set-up: scale not given: in the data most compounds retested in dose-response had high values
With COCCCN1CCCN(C(C)c2nc(C3CC3)no2)CC1 (stereo not drawn) the “Percent Effect” value was -0.2305%. In the case of COc1nc2ccn(CCc3cnccn3)c(=O)c2cc1C#N, the “Percent Effect” value is reported as -4.634%. For Cc1noc(C(C)C)c1C(=O)NCCCN1CCNCC1.Cl, the “Percent Effect” value was 114.5%. In the case of CC(C)c1noc(C2CCCN2C(=O)Cc2cn3ccsc3n2)n1 (stereo not drawn), the “Percent Effect” value is reported as 5.125%. In the case of Cc1ccsc1C(=O)N1CCCn2c(nc(CN(C)C)cc2=O)C1.O=C(O)C(F)(F)F, the “Percent Effect” value is reported as -10.18%. For N#Cc1ccc(SCCOCCO)c(Cl)c1, the “Percent Effect” value was -25.21%. CN(CCn1cccn1)C1CCCN(Cc2noc(C3CC3)n2)C1 (stereo not drawn) was tested, and the “Percent Effect” value was 100.3%. For Cc1nc2c(c(=O)n1C)CN(C(=O)C1CCCN(C(=O)N(C)C)C1)C2 (stereo not drawn), the “Percent Effect” value was 1.11%. For CCNc1nc2c(s1)C(=O)CN(C(=O)NCCc1ccccc1)C2, the “Percent Effect” value was -10.47%. COCC(=O)N[C@@H]1CN(Cc2c[nH]nc2-c2cccs2)C[C@H]1O was tested, and the “Percent Effect” value was 113.8%. For CC(C)CS(=O)(=O)N1C[C@H]2C[C@H](C(=O)NCc3ccccc3)[C@@H](C1)O2, the “Percent Effect” value was 6.255%. With O=C(Nc1ccccc1)C1CN(Cc2ccsc2)CC12CCOCC2.O=C(O)C(F)(F)F (stereo not drawn) the “Percent Effect” value was 4.234%. For COc1ccccc1C1(NCc2c(C)nc3c(C)cccn23)CCCC1.Cl, the “Percent Effect” value was 58.58%. In the case of Cc1ccc(OCc2nc(CNCC3CN(C)CCO3)cs2)cc1 (stereo not drawn), the “Percent Effect” value is reported as 109.6%. In the case of N#Cc1cc(F)c(NCCCOCC2CCOC2)c(F)c1 (stereo not drawn), the “Percent Effect” value is reported as -9.574%. For CC(C)(C)OC(=O)NCC1CCN(C(=O)c2ccc(F)cc2F)C1 (stereo not drawn), the “Percent Effect” value was 18.58%. Clc1ccc(C2(NCc3noc(C4CC4)n3)CCOCC2)cc1 was tested, and the “Percent Effect” value was -0.4021%. For CCSc1ccc(NC(=O)NC(C)c2c(C)noc2C)cn1 (stereo not drawn), the “Percent Effect” value was -11.22%. With CC(C)c1noc(CCCC(=O)N2CCN(C)CC2c2ccccc2)n1 (stereo not drawn) the “Percent Effect” value was 5.23%. COc1c(CNC2CCCOc3ccc(F)cc32)c(C)nn1C.Cl (stereo not drawn) was tested, and the “Percent Effect” value was -15.22%. In the case of CCCN(CC1CC1)S(=O)(=O)c1ccc(NC(C)=O)cc1, the “Percent Effect” value is reported as 9.5%. With Cc1cnn(CC2CCCN2C(=O)c2nccnc2N)c1 (stereo not drawn) the “Percent Effect” value was 124%. For Cc1ccc(Cl)cc1N1CCC(CNC(=O)CCn2ccnn2)C1 (stereo not drawn), the “Percent Effect” value was 3.758%. For COc1cc(C)cc(-c2nc3c([nH]2)CCNC3)c1OC, the “Percent Effect” value was 7.084%. Cc1noc(C)c1-c1cccc(CC2CCN(C(=O)c3cscn3)C2)n1 (stereo not drawn) was tested, and the “Percent Effect” value was 131.4%. CN1CCN(c2ccc(NS(=O)(=O)c3ccc(Br)s3)cc2C(=O)O)CC1 was tested, and the “Percent Effect” value was 107.3%. With Cc1cc(C[C@@H]2CCC[C@H]2NCc2ccccc2C(F)(F)F)on1.O=C(O)CC(O)(CC(=O)O)C(=O)O the “Percent Effect” value was -4.697%. FC(F)(F)c1ccc2[nH]c([C@H]3CCNC3)nc2c1 was tested, and the “Percent Effect” value was -0.9457%. With Cc1ccc(N2CCCC(NCc3ccccn3)C2)nn1 (stereo not drawn) the “Percent Effect” value was 95.9%. With CCc1nnc(CN2CCN(C(C)=O)CC2)o1 the “Percent Effect” value was -9.857%. Cc1ccc2c(c1)C(NCc1nccn1Cc1ccccc1)CCCO2 (stereo not drawn) was tested, and the “Percent Effect” value was -18.78%. In the case of COc1cccc(CNCc2nnc3n2CC(C(F)(F)F)CC3)c1 (stereo not drawn), the “Percent Effect” value is reported as -16.12%. With Cc1nn(C)cc1CN1CCN(CC2(c3ccccc3)CC2)CC1 the “Percent Effect” value was 110.9%. In the case of c1ccc(CN2CCN(C3CCOC4(CCOCC4)C3)CC2)nc1 (stereo not drawn), the “Percent Effect” value is reported as 115.7%. With CN(Cc1ccsc1)C(=O)Nc1ccc(S(C)(=O)=O)nc1 the “Percent Effect” value was -1.265%. In the case of Cc1nc(CNC(=O)CCN2CCN(c3ccccn3)CC2)oc1C, the “Percent Effect” value is reported as -3.101%. In the case of O=C1C[C@H]2CC[C@@H](CN1)N2C(=O)CCCc1ccc(Cl)cc1, the “Percent Effect” value is reported as 109.6%. With COCc1cc(N(C)Cc2ncnn2C)nc(C(C)(C)C)n1 the “Percent Effect” value was -13.36%. CN1CCN(c2ncnc3c2CCN(c2ncc(F)cn2)CC3)CC1.O=C(O)C(F)(F)F was tested, and the “Percent Effect” value was 6.683%. For CN1CCC2(CCN(c3ncc(F)cn3)CC2)C1=O.O=C(O)C(F)(F)F, the “Percent Effect” value was 5.555%. CCN1CCN(CCCNC(=O)c2cc3ccc(C)cc3nc2C)CC1 was tested, and the “Percent Effect” value was 26.08%. Cc1ccc(C(=O)N2CCCN(C)c3ccc(F)cc32)o1 was tested, and the “Percent Effect” value was 112.2%. For Cc1cnc(C)c(N2CCCC(C/C=C/c3ccccc3)(C(=O)O)C2)n1 (stereo not drawn), the “Percent Effect” value was -10.18%. For Cc1nn(C)c2nc(N(CCN(C)C)C3CCCC3)sc12, the “Percent Effect” value was -1.05%. For CN(Cc1cc(-c2cccnc2)no1)C(=O)[C@@H]1CSCN1C, the “Percent Effect” value was -21.19%. For Cc1cccc(N2Cc3nc(=O)[nH]n3C2=O)c1, the “Percent Effect” value was 2.871%. COc1cccc(CN2CC[C@H](c3nnc(C)o3)C2)c1 was tested, and the “Percent Effect” value was 12.81%. In the case of CS(=O)(=O)Cc1ccc(CNC(=O)c2cccnc2O)cc1, the “Percent Effect” value is reported as 12.39%. With CCOc1ccc(CNC(C)c2ccc3[nH]c(=O)[nH]c3c2)cc1 (stereo not drawn) the “Percent Effect” value was 115.8%. Cc1nnc(Cn2cc(I)cc(C)c2=O)o1 was tested, and the “Percent Effect” value was 62.5%. CCc1c(C)nn(CCNC(=O)c2csc(C)n2)c1C was tested, and the “Percent Effect” value was -30.9%. CC(NCc1ccc(F)cc1)c1ccc(OCC(=O)NC2CC2)cc1 (stereo not drawn) was tested, and the “Percent Effect” value was 13.29%. In the case of O=C(O)CCNC(=O)Cc1csc(-c2cccc(Cl)c2)n1, the “Percent Effect” value is reported as 119%. With O=C(NS(=O)(=O)c1cccc(F)c1)c1ccccc1F the “Percent Effect” value was -17.84%. For FC1(F)CCN(Cc2ccncc2)CC12CCN(c1cccnc1)C2.O=C(O)C(F)(F)F.O=C(O)C(F)(F)F.O=C(O)C(F)(F)F (stereo not drawn), the “Percent Effect” value was 90.74%. With CCCS(=O)(=O)N1CCN(c2cc(-n3cnc(C)c3C)nc(C)n2)CC1 the “Percent Effect” value was 2.706%. With CCN(Cc1noc(C(C)C)n1)Cc1ccc(C#N)cc1F the “Percent Effect” value was 13.78%. Cc1noc(C2CCCN(C(=O)c3cncc(Br)c3)C2)n1 (stereo not drawn) was tested, and the “Percent Effect” value was -3.695%. In the case of CCC[C@H]1CN(c2nccc(NCC)n2)C[C@@H]1NS(=O)(=O)N(C)C, the “Percent Effect” value is reported as 9.452%. In the case of Cc1nn(CCC#N)c(C)c1CCC(=O)N(C)Cc1ccsc1, the “Percent Effect” value is reported as 21.07%. CC(C)c1nc(S(=O)(=O)N2CCSc3ccccc32)c[nH]1 was tested, and the “Percent Effect” value was -4.998%. For CNC(=O)[C@@H]1CCO[C@@H]2CCN(CCc3ccccc3)C[C@H]21.O=C(O)C(F)(F)F, the “Percent Effect” value was 100.2%. With Cc1noc(C)c1C(=O)N1Cc2ncn(C)c2C(COCC(C)C)C1.O=C(O)C(F)(F)F (stereo not drawn) the “Percent Effect” value was 115.1%. With CCS(=O)(=O)N1CCC(c2nccn2Cc2ccccn2)CC1 the “Percent Effect” value was -0.918%. With O=C(Cc1cn2ccsc2n1)N1CCCC(n2cncn2)C1 (stereo not drawn) the “Percent Effect” value was -11.33%. COc1cccc(CNc2nnc(C(C)(C)C)o2)c1OC was tested, and the “Percent Effect” value was 92.71%. In the case of O=C(NCc1ccccc1F)Nc1ccn(CCN2CCOCC2)n1, the “Percent Effect” value is reported as -47.91%. For O=C(Nc1ccc(F)cc1)C1CCc2ccccc2N1 (stereo not drawn), the “Percent Effect” value was 3.241%. CCCc1noc(CCC(=O)N2CCN(C)CC2c2ccccc2)n1 (stereo not drawn) was tested, and the “Percent Effect” value was 7.741%. For N#Cc1cc(Br)ccc1NC1CCN(CC(N)=O)CC1, the “Percent Effect” value was -6.071%. For Cc1ncsc1CN1CC[C@H](O)[C@@H](n2cnc3c(N)ncnc32)CC1, the “Percent Effect” value was 93.47%. Cc1cc(N2CCCN(c3nc(C)nc(C)c3C)CC2)ccn1 was tested, and the “Percent Effect” value was 23.81%. For c1cc2c(cc1CSCc1noc(C3CC3)n1)OCCO2, the “Percent Effect” value was 98.07%. With Cc1ccccc1CNc1nc(O)cc(C2CC(=O)N(C)C2)n1 (stereo not drawn) the “Percent Effect” value was -5.04%. In the case of O=S(=O)(Nc1ccccn1)c1cc(Cl)cc2c1OCC2, the “Percent Effect” value is reported as -2.666%. For CC(CNC(=O)c1cccnc1O)Cn1cccn1 (stereo not drawn), the “Percent Effect” value was -0.5981%. Cc1nc(C)n(CC2CCCN(c3ccnc(-c4ccccc4)n3)C2)n1 (stereo not drawn) was tested, and the “Percent Effect” value was -14.72%. With Cn1ccc(C(=O)N2CCN(c3ncccn3)CC2)cc1=O the “Percent Effect” value was -7.771%. With O=C(NCC(O)Cc1ccccc1)c1ccc2[nH]c(=O)[nH]c2c1 (stereo not drawn) the “Percent Effect” value was 124%. With Cc1cc(CN2CCOCS2(=O)=O)ccc1F the “Percent Effect” value was -11.48%. In the case of Cc1cccc(O[C@H]2COCCN(C3CCOCC3)C2)n1, the “Percent Effect” value is reported as -0.8542%. Cc1nn(C)c2nc(N(CCN(C)C)CC3CCCO3)sc12 (stereo not drawn) was tested, and the “Percent Effect” value was 2.651%. c1cncc(COCC2CN(Cc3ccncc3)Cc3ccnn3C2)c1 (stereo not drawn) was tested, and the “Percent Effect” value was -8.453%. Cc1cccc(CN2CCC3(CCCN(C(=O)CN(C)C)C3)C2=O)n1 (stereo not drawn) was tested, and the “Percent Effect” value was 1.32%. With O=C1CC(C(=O)O)C2(CCN(C(=O)NCc3ccc(Cl)cc3)CC2)N1 (stereo not drawn) the “Percent Effect” value was 6.317%. For CN(C)c1ncc(-c2c(-c3ccccc3)ncn2C(CO)C(=O)O)cn1 (stereo not drawn), the “Percent Effect” value was -11.25%. In the case of O=C(Nc1cc(F)ccc1OCC1CCCO1)c1ccccn1 (stereo not drawn), the “Percent Effect” value is reported as -3.019%. For CCOc1cc(CNC(=O)NCc2nc(C)c(C)s2)ccn1, the “Percent Effect” value was -14.7%. With Cc1ccc(NC2CCN(C(=O)Cn3nc(C)cc3C)CC2)nn1 the “Percent Effect” value was -9.924%. For CCc1nc(C)sc1CN1CC[C@](O)(CC)[C@H](O)C1, the “Percent Effect” value was 116.1%. In the case of Cc1[nH]c(-c2ccccc2)nc1C(=O)N1CCC2(CCCO2)CC1, the “Percent Effect” value is reported as -0.5796%. With O=S(=O)(c1ccccc1)N1CCCC1c1cc[nH]n1 (stereo not drawn) the “Percent Effect” value was 100.7%. COc1ccccc1C1(CNc2ccc(C(=O)N(C)C)cn2)CC1 was tested, and the “Percent Effect” value was 4.76%. For COc1cccc(-c2cc(NCc3nc(C)cs3)n(C)n2)c1, the “Percent Effect” value was -29%. For O=C(CN1CCCCC1)Nc1ncc(Br)cc1Br, the “Percent Effect” value was 116.4%. For Cn1nc(C(=O)NCc2ccccn2)c2c1CCS(=O)(=O)C2, the “Percent Effect” value was 2.968%. With CN(CCNC(=O)Nc1nccs1)Cc1ccc(F)cc1 the “Percent Effect” value was 98.5%. For CCN(C(c1ccc(OC)cc1)c1cccnc1)S(C)(=O)=O (stereo not drawn), the “Percent Effect” value was 3.822%.
